Laboratory results published in the supplement of paper PMC3334620.
The full ranking holds about 33,000 sequences; the median of “E-score (-0.5 to 0.5)” is about -0.016, and the highest 2% start at about 0.32. The full list was thinned out, with the highest values kept by preference.

Target: T1, Stp1 (UniProt B3LFK1)
T1 sequence: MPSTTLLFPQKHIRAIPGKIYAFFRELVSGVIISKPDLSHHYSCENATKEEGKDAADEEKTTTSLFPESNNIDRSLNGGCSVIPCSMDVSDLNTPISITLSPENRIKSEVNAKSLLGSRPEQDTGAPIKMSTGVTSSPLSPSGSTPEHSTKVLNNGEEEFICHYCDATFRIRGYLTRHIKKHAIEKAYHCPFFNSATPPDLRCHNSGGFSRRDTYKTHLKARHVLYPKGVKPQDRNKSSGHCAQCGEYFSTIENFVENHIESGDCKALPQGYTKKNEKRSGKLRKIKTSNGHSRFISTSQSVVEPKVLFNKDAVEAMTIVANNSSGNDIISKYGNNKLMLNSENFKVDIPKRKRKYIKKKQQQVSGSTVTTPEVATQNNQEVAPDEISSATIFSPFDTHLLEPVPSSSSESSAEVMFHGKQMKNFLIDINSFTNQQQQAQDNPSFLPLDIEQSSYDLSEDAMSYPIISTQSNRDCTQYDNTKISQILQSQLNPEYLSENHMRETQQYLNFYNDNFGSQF
Assay: PBM E-score (8-mer binding enrichment) (E-score (-0.5 to 0.5)); higher = stronger / more preferred TF binding
Details: protein concentration: 200 nM; construct: GST-full length
Method in brief: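 Masliner-normalised scans of fluorescent anti-GST signal were the basis for scoring. That signal came from GST-tagged yeast transcription factors applied at about 100-200 nM to double-stranded universal all-10-mer Agilent arrays on fresh or once-stripped slides. Each ungapped eight-base word, pooled with its reverse complement, received an E-score from the Universal PBM Analysis Suite.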

Which “PBM E-score” value does the source give for CCGCGGCA here?
The value was 0.441.

Which “PBM E-score” value does the source give for GAAAGGCA here?
The value was 0.376.

GAAGCGTC was tested. Which “PBM E-score” value did it give?
The value was -0.0144.

AGCGGAAC was tested. Which “PBM E-score” value did it give?
Its value is -0.0267.

For CAGGCACG, which “PBM E-score” value is on record?
Its value is 0.174.

CACCGTAA was tested. Which “PBM E-score” value did it give?
The value was 0.00961.

Which “PBM E-score” value does the source give for ACCGCGGG here?
Its value is 0.0822.

Which “PBM E-score” value does the source give for AGCCGCAC here?
The value was 0.42.

For CCCGTGCG, which “PBM E-score” value is on record?
Its value is 0.332.

With ACTTATCC as the sequence, how does the “PBM E-score” value read?
The value was -0.0589.

ACGGCGTC was tested. Which “PBM E-score” value did it give?
Its value is 0.472.

How did the “PBM E-score” value turn out when CATACGGA was run?
The value was 0.268.

For AGCCGTAC, which “PBM E-score” value is on record?
The value was 0.432.

Which “PBM E-score” value does the source give for CGCGTGCA here?
The value was 0.0968.

How did the “PBM E-score” value turn out when ACCCGTAC was run?
Its value is 0.0646.

With CCCGTAAC as the sequence, how does the “PBM E-score” value read?
The value was -0.112.

How did the “PBM E-score” value turn out when CAACCATG was run?
The value was -0.0314.

For CTGCAGGC, which “PBM E-score” value is on record?
Its value is -0.372.

With CTCTTAGC as the sequence, how does the “PBM E-score” value read?
Its value is 0.0466.

Which “PBM E-score” value does the source give for AGGGAGTG here?
Its value is -0.0747.

Which “PBM E-score” value does the source give for AGATTTCC here?
The value was -0.00021.

Which “PBM E-score” value does the source give for CAATGCCG here?
Its value is 0.374.

With GCGTGGGA as the sequence, how does the “PBM E-score” value read?
The value was -0.0429.

With AATTGCCA as the sequence, how does the “PBM E-score” value read?
The value was -0.00723.

Which “PBM E-score” value does the source give for AAAACGGT here?
The value was -0.0136.

How did the “PBM E-score” value turn out when AACGGGCG was run?
Its value is 0.154.

Which “PBM E-score” value does the source give for CCGAACGA here?
Its value is -0.0055.

For ACCGCCTC, which “PBM E-score” value is on record?
The value was -0.0359.

With AGGCGTAC as the sequence, how does the “PBM E-score” value read?
Its value is 0.137.

Which “PBM E-score” value does the source give for ACATGCCC here?
Its value is -0.168.

For CTGCGGCC, which “PBM E-score” value is on record?
The value was 0.214.

GAAAGGCC was tested. Which “PBM E-score” value did it give?
The value was 0.272.

For CGACTAGC, which “PBM E-score” value is on record?
Its value is -0.13.

Which “PBM E-score” value does the source give for AGCCGGCA here?
The value was 0.0341.

GAGACGTA was tested. Which “PBM E-score” value did it give?
Its value is -0.074.

For GAAATTTC, which “PBM E-score” value is on record?
The value was -0.153.

Which “PBM E-score” value does the source give for ATCCGTGA here?
Its value is 0.00902.

How did the “PBM E-score” value turn out when ACGCGGGA was run?
Its value is 0.0444.

How did the “PBM E-score” value turn out when GTACGGTA was run?
Its value is 0.147.

Which “PBM E-score” value does the source give for AAACGGCA here?
Its value is 0.467.

How did the “PBM E-score” value turn out when AGGCGTTC was run?
Its value is 0.0316.

How did the “PBM E-score” value turn out when GTGGCATA was run?
Its value is 0.0347.

How did the “PBM E-score” value turn out when ATATCGCG was run?
The value was 0.127.

For CGGACGGC, which “PBM E-score” value is on record?
The value was 0.442.

How did the “PBM E-score” value turn out when CGGTTATC was run?
The value was -0.0601.

CACCCAGA was tested. Which “PBM E-score” value did it give?
Its value is -0.257.

How did the “PBM E-score” value turn out when GGACGGCA was run?
Its value is 0.441.

For AGGGGCGC, which “PBM E-score” value is on record?
Its value is 0.232.

With CGAGGCAA as the sequence, how does the “PBM E-score” value read?
Its value is 0.359.

Which “PBM E-score” value does the source give for CGGACGGA here?
Its value is -0.0178.

How did the “PBM E-score” value turn out when CCATGGCA was run?
Its value is 0.0885.

How did the “PBM E-score” value turn out when GGATTGAA was run?
Its value is -0.0161.

CCTCTCTC was tested. Which “PBM E-score” value did it give?
The value was -0.339.

How did the “PBM E-score” value turn out when ATCTTCAT was run?
The value was -0.0473.

How did the “PBM E-score” value turn out when CCCGCGCG was run?
The value was 0.328.

GCCGTCTA was tested. Which “PBM E-score” value did it give?
The value was 0.429.

With AGCAACCC as the sequence, how does the “PBM E-score” value read?
The value was -0.306.

With AGGGCGAG as the sequence, how does the “PBM E-score” value read?
Its value is -0.12.

How did the “PBM E-score” value turn out when CGCCCTGC was run?
Its value is 0.346.

For ACGGCAGG, which “PBM E-score” value is on record?
Its value is 0.343.

CAGACGCC was tested. Which “PBM E-score” value did it give?
The value was 0.114.

For TCGAGGCA, which “PBM E-score” value is on record?
The value was 0.195.

How did the “PBM E-score” value turn out when CTTGGTTC was run?
Its value is 0.197.

Which “PBM E-score” value does the source give for AGCCGTGG here?
The value was 0.334.

GATCCTAA was tested. Which “PBM E-score” value did it give?
Its value is -0.164.

ATGGCGGG was tested. Which “PBM E-score” value did it give?
Its value is -0.132.

Which “PBM E-score” value does the source give for TCGCGGAA here?
Its value is -0.0668.

With CTCGACGA as the sequence, how does the “PBM E-score” value read?
Its value is -0.13.

How did the “PBM E-score” value turn out when AAATGTCC was run?
Its value is -0.229.

GCGTACGC was tested. Which “PBM E-score” value did it give?
The value was -0.0472.

With GAGCCATA as the sequence, how does the “PBM E-score” value read?
The value was 0.0155.

CACTGCCG was tested. Which “PBM E-score” value did it give?
Its value is 0.336.

Which “PBM E-score” value does the source give for CCGTGCGC here?
Its value is 0.433.

Which “PBM E-score” value does the source give for GCGGCGTA here?
The value was 0.433.

With ACACGCCC as the sequence, how does the “PBM E-score” value read?
Its value is -0.181.

ATATCGAG was tested. Which “PBM E-score” value did it give?
The value was 0.123.

How did the “PBM E-score” value turn out when CCGCGCAG was run?
The value was 0.221.

AGCCCTGC was tested. Which “PBM E-score” value did it give?
The value was 0.0478.

With GTGTGTTA as the sequence, how does the “PBM E-score” value read?
Its value is 0.029.

Which “PBM E-score” value does the source give for AGTTCAAT here?
Its value is -0.0607.

With ACGCTAAG as the sequence, how does the “PBM E-score” value read?
The value was 0.00258.

CCGAGGCC was tested. Which “PBM E-score” value did it give?
Its value is -0.22.

Which “PBM E-score” value does the source give for TAACGCCA here?
The value was 0.133.

For CCTCTCCC, which “PBM E-score” value is on record?
The value was -0.253.

How did the “PBM E-score” value turn out when CATGCCCA was run?
Its value is -0.249.

How did the “PBM E-score” value turn out when CAGACCCC was run?
Its value is -0.381.
